Our source for the GFP signal change (wild-type ribosome), OD600 change and RFP signal change values is PubChem BioAssay AID720706 (Broad Institute, 2013).

Out of some 350,000 compounds screened, about 5,500 (1.6%) were called active. The sample holds actives, similar compounds and a random draw of the others, so the mix is not that of the screen.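 Rule for the calls: active = significant combined selectivity score with lowered wild-type GFP, culture density cut under 30%, mutant RFP and density less affected; inactive = any of these conditions unmet.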

The assay is described as follows: reduced GFP signal of wild-type E. coli, primary screen, bacterial rRNA inhibitor project, GFP/RFP fluorescence, OD600, single point (AID 720706). The note with it: E. coli WT GFP vs humanized-ribosome RFP mutants, 24 h; GFP signal change (wild-type ribosome): stronger effect = lower value, DMSO median 0, no signal -100; OD600 change: measured here: OD600 growth, DMSO median 0, no signal -100; RFP signal change: measured here: RFP humanized mutant strains, DMSO median 0, no signal -100, concentration not given here.
As for `CCN(CC)C(=O)c1sc2nc(-c3ccccc3)ccc2c1N`, the GFP signal change (wild-type ribosome) is -15.6% (active), the OD600 change is -3.66% and the RFP signal change was 4.88%.

In the case of `O=C(CSc1nn(-c2ccc(F)cc2)c(=S)s1)NC1CCS(=O)(=O)C1` (stereo unspecified), the GFP signal change (wild-type ribosome) is 9.16% (inactive), the OD600 change turned out to be 9.88% and the RFP signal change was 20.6%.

Regarding `S=C(NCc1cccnc1)Nc1ccc(Cl)cc1Cl`, the GFP signal change (wild-type ribosome) was -27.1% (active), the OD600 change is -3.2% and the RFP signal change is -7.63%.

As for `Cc1ccc(C(=O)NN(CCC#N)C2=NS(=O)(=O)c3ccccc32)cc1`, the GFP signal change (wild-type ribosome) was 11% (inactive), the OD600 change turned out to be 11% and the RFP signal change amounted to 1.04%.

In the case of `C=CCOC(=O)C1=C(C)NC(C)=C(C(=O)OCC=C)C1c1cccs1`, the GFP signal change (wild-type ribosome) is -17.1% (active), the OD600 change is -4.32% and the RFP signal change is 3.89%.

Turning to `Cc1ccc(C(=O)N/C(=C\c2ccc(F)cc2)C(=O)NCCN2CCOCC2)cc1`, the GFP signal change (wild-type ribosome) was 8.39% (inactive), the OD600 change is 9.73% and the RFP signal change was -0.48%.

With `C[C@@H]1CCCCO[C@@H](CN(C)Cc2ccc(C(=O)Nc3ccccc3N)cc2)[C@H](C)CN([C@H](C)CO)C(=O)c2cc(N(C)C)ccc2O1`, the GFP signal change (wild-type ribosome) is 0.759% (inactive), the OD600 change was 1.41% and the RFP signal change was -1.39%.

In the case of `Cc1cc2ccccn2c1C(=O)c1cccc(F)c1`, the GFP signal change (wild-type ribosome) is -7.7% (inactive), the OD600 change is -19.4% and the RFP signal change was -0.345%.

Take `COc1ccc(NC(=O)Nc2ccc3c(c2)C(=O)N([C@H](C)CO)C[C@@H](C)[C@H](CN(C)CC2CCCCC2)OCCCC[C@@H](C)O3)cc1`: the GFP signal change (wild-type ribosome) was 2.06% (inactive), the OD600 change was -1.06% and the RFP signal change is 2.56%.

Consider `CCNC(=O)Nc1ccc2c(c1)C(=O)N(C)[C@H]1CC[C@H](CC(=O)NCC3CCCCC3)O[C@@H]1CO2`, for which the GFP signal change (wild-type ribosome) was -0.861% (inactive), the OD600 change is -5.67% and the RFP signal change is 0.251%.

`Cc1ccc(S(=O)(=O)Nc2ccc3c(c2)C(=O)N([C@@H](C)CO)C[C@@H](C)[C@@H](CN(C)Cc2ccc(C(=O)Nc4ccccc4N)cc2)O3)cc1`: the GFP signal change (wild-type ribosome) was -3.29% (inactive), the OD600 change stood at -1.98% and the RFP signal change was 14%.

As for `CC(C)NC(=O)N(C)C[C@H]1Oc2ncc(C#CC3(O)CCCC3)cc2C(=O)N([C@H](C)CO)C[C@@H]1C`, the GFP signal change (wild-type ribosome) was 2.98% (inactive), the OD600 change is 9.89% and the RFP signal change was 0.31%.

As for `CCC(=O)N1CC2(CN(Cc3cccnc3)C2)c2c(n(C)c3cc(OC)ccc23)[C@@H]1CO`, the GFP signal change (wild-type ribosome) is 1.02% (inactive), the OD600 change was determined as -2.19% and the RFP signal change stood at -2.12%.

With `COc1cc(Cl)ccc1OCc1cc(C(=O)N(C)CCc2c(C)n[nH]c2C)no1`, the GFP signal change (wild-type ribosome) was -23.6% (active), the OD600 change was -18.4% and the RFP signal change came out at 4.51%.

`CC(C)c1ccc(NS(=O)(=O)c2cn(C)c(=O)n(C)c2=O)cc1`: the GFP signal change (wild-type ribosome) was 4.95% (inactive), the OD600 change was determined as 14.4% and the RFP signal change was determined as -3.23%.

Regarding `Cc1cc(C(=O)OCC(=O)N2c3ccccc3NC(=O)C2(C)C)c(C)n1-c1ccccc1`, the GFP signal change (wild-type ribosome) is -9.02% (inactive), the OD600 change stood at -33.1% and the RFP signal change is -9.39%.

For the compound `CC=Cc1ccc2n(c1=O)C[C@@H]1[C@@H](CO)[C@H](C(=O)NCCc3ccccc3)N(C(C)=O)[C@H]21` (mixture of isomers), the GFP signal change (wild-type ribosome) is 0.861% (inactive), the OD600 change was found to be 2.27% and the RFP signal change was -0.668%.

On to `CC(C)(C)OC(=O)N1CCC(C(=O)Nc2cccc(C(=O)NCCc3ccccc3)c2)CC1`, for which the GFP signal change (wild-type ribosome) was 2.29% (inactive), the OD600 change was 6.05% and the RFP signal change was 0.0785%.

Regarding `OCCN(Cc1ccccc1)Cc1ccc(Cl)cc1`, the GFP signal change (wild-type ribosome) was -23% (active), the OD600 change was -9.66% and the RFP signal change is 0.44%.

Turning to `COc1cnc(-c2ccccn2)nc1Oc1ccc(C(C)(C)C)cc1`, the GFP signal change (wild-type ribosome) is -55.5% (inactive), the OD600 change was -80% and the RFP signal change stood at -19.6%.

Take `C[C@@H]1CN([C@@H](C)CO)C(=O)c2cc(-c3ccc(F)cc3)cnc2O[C@H]1CN(C)C(=O)c1ccncc1`: the GFP signal change (wild-type ribosome) was 5.96% (inactive), the OD600 change amounted to 18.3% and the RFP signal change worked out at -6.6%.

Take `CCC(=O)Nc1ccc2c(c1)C(=O)N(C)[C@H]1CC[C@H](CC(=O)NCC3CCCCC3)O[C@H]1CO2`: the GFP signal change (wild-type ribosome) was -0.704% (inactive), the OD600 change was -0.374% and the RFP signal change came out at -0.863%.

`O=C(NCCc1ccccc1)c1cccc(NC(=O)c2ccccc2)c1`: the GFP signal change (wild-type ribosome) was -23.9% (active), the OD600 change was -10% and the RFP signal change was 0.86%.

As for `Cc1c(-c2ccccc2)n[nH]c1C(=O)N=Nc1c(O)[nH]c2ccccc12`, the GFP signal change (wild-type ribosome) was -5.9% (inactive), the OD600 change was found to be -4.62% and the RFP signal change was 2.09%.

In the case of `Cc1c(/C=N\NC(=O)c2cc3ccccc3o2)c2ccccc2n1C`, the GFP signal change (wild-type ribosome) is -23.4% (active), the OD600 change is -4.47% and the RFP signal change was 6.38%.

In the case of `Cc1nnc(SCC(=O)Nc2cccc(N)c2)n1-c1ccccc1`, the GFP signal change (wild-type ribosome) is 6.38% (inactive), the OD600 change is 12% and the RFP signal change was 4.46%.

For the compound `COc1ccc(NC(=O)CN(C)S(=O)(=O)c2ccccc2)cc1OC`, the GFP signal change (wild-type ribosome) is -21.4% (active), the OD600 change is -15.8% and the RFP signal change was 5.68%.

For `Cn1cc(CCC(=O)NCc2ccc3c(c2)OCO3)c2ccccc21`, the GFP signal change (wild-type ribosome) is -21.5% (active), the OD600 change was -10.6% and the RFP signal change amounted to 2.95%.

On to `CN(C)C(=O)c1ccc(-c2ccc(C3[C@@H]4CN(S(=O)(=O)c5cccc(Cl)c5)C[C@H]3N4)cc2)cc1` (stereo partly specified), for which the GFP signal change (wild-type ribosome) is -4.17% (inactive), the OD600 change is -4.3% and the RFP signal change is 1.15%.

`C/C=C/c1ccc([C@@H]2[C@@H](CO)N3C(=O)CN(C(=O)Nc4cccc(OC)c4)C[C@@H]23)cc1`: the GFP signal change (wild-type ribosome) is -1.73% (inactive), the OD600 change was -7.8% and the RFP signal change stood at 3.44%.

On to `C[C@@H]1CCCCO[C@@H](CN(C)C(=O)Cc2ccccc2)[C@H](C)CN([C@H](C)CO)C(=O)c2cc(NC(=O)Cc3ccccc3)ccc2O1`, for which the GFP signal change (wild-type ribosome) is -4.58% (inactive), the OD600 change is -13.8% and the RFP signal change was -0.346%.

`CCCNC(=O)N(C)C[C@H]1Oc2ncc(-c3ccccc3F)cc2C(=O)N([C@@H](C)CO)C[C@H]1C`: the GFP signal change (wild-type ribosome) was -0.164% (inactive), the OD600 change is 9.97% and the RFP signal change was determined as 0.69%.

With `CCCN1C[C@@H](C)[C@@H](OC)CN(C)C(=O)c2cc(NC(=O)NC3CCCCC3)ccc2OC[C@H]1C`, the GFP signal change (wild-type ribosome) is 2.68% (inactive), the OD600 change came to 4.16% and the RFP signal change is -1.33%.

As to `C=C(C)CSc1nc(N)c2c3c(sc2n1)CCC3`, the GFP signal change (wild-type ribosome) was -39.8% (active), the OD600 change is -31.8% and the RFP signal change was determined as -10.7%.

On to `NNC(=O)c1cnn(-c2ccccc2)c1C(F)(F)F`, for which the GFP signal change (wild-type ribosome) was 5.13% (inactive), the OD600 change came to 9.29% and the RFP signal change is -0.665%.

Take `Cc1ccc(S(=O)(=O)CCC(=O)OCc2ccccc2)cc1`: the GFP signal change (wild-type ribosome) was 0.84% (inactive), the OD600 change was 1.2% and the RFP signal change is 2.56%.

Turning to `CCc1ccc(NC(=O)N2CCc3ccccc3C2)cc1`, the GFP signal change (wild-type ribosome) was -10.5% (inactive), the OD600 change amounted to -10.6% and the RFP signal change came out at -3.21%.

`Cc1cc(NC(=O)c2cc3ccccc3o2)no1`: the GFP signal change (wild-type ribosome) was -2.45% (inactive), the OD600 change is 5.97% and the RFP signal change was 7.13%.

As for `O=C1COc2ccc(C(=O)COC(=O)C3CC(O)CN3S(=O)(=O)c3ccc(Cl)cc3)cc2N1` (stereo unspecified), the GFP signal change (wild-type ribosome) is -11.8% (inactive), the OD600 change was -8.3% and the RFP signal change turned out to be 1.61%.

In the case of `C[C@H]1CN([C@@H](C)CO)C(=O)CCCn2nncc2CO[C@H]1CN(C)Cc1ccc2c(c1)OCO2`, the GFP signal change (wild-type ribosome) was -1.02% (inactive), the OD600 change is 5.54% and the RFP signal change was 0.27%.

With `O=C(Nc1ccc(C2CC2(Cl)Cl)cc1)c1cccc([N+](=O)[O-])c1` (stereo unspecified), the GFP signal change (wild-type ribosome) was -27.9% (active), the OD600 change was -19.1% and the RFP signal change came out at -6.25%.

Consider `CC(=O)NC[C@@H]1[C@@H](c2ccccc2)[C@@H](CO)N1C(=O)Cc1cccnc1`, for which the GFP signal change (wild-type ribosome) was 1.93% (inactive), the OD600 change is 9.5% and the RFP signal change turned out to be -2.5%.

For the compound `C[C@H](CO)N1C[C@H](C)[C@@H](CN(C)C(=O)C2CC2)Oc2cc(C#CC(C)(C)O)ccc2S1(=O)=O`, the GFP signal change (wild-type ribosome) was 1.02% (inactive), the OD600 change was 10.5% and the RFP signal change is -2.74%.

With `Cc1ccccc1OCCC(=O)OCC(=O)NC(C)c1ccccc1` (stereo unspecified), the GFP signal change (wild-type ribosome) is -11.5% (inactive), the OD600 change came to -7.58% and the RFP signal change is 0.763%.

For `CC[C@]1(C(=O)OC)[C@H]2C(=O)N(Cc3ccccc3)C(=O)[C@H]2[C@H]2CN=C(SCc3ccc(C#N)cc3)N21`, the GFP signal change (wild-type ribosome) is -22.2% (active), the OD600 change was -6.29% and the RFP signal change was 8.89%.

Regarding `Cc1noc(C)c1S(=O)(=O)Nc1ccc2c(c1)C(=O)N([C@@H](C)CO)C[C@@H](C)[C@@H](CN(C)S(=O)(=O)c1ccccc1)OCCCC[C@H](C)O2`, the GFP signal change (wild-type ribosome) is -1.55% (inactive), the OD600 change is -7.72% and the RFP signal change is -2%.

On to `Cn1cccc1C(=O)NNC(=O)COc1ccc(Br)cc1`, for which the GFP signal change (wild-type ribosome) is -1.7% (inactive), the OD600 change was 4.13% and the RFP signal change was 0.868%.
